Source: PubChem BioAssay
The full list was thinned out, with hits kept by preference.
15-hLO-2 inh = 15-hLO-2 (ALOX15B) enzyme inhibition; O15296; purified 15hLO-2, xylenol orange hydroperoxide absorbance; Potency, µM (highest dose often 57.1 µM), inactives show at the top dose activity change, negative = inhibition, hits mostly inhibitors; actives 0.56% (n = 110,000); AID 881; note: potency is the fitted concentration of half-maximal effect; nearly all actives have a fitted effect of over 60% in size
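Read-out: hydroperoxide product oxidises ferrous iron, measured as xylenol orange complex via the 573-to-405 nm absorbance ratio after 30 min. Reaction: 50 nM enzyme, 15 min compound preincubation, 45 uM arachidonic acid, 90 min RT, Hepes pH 7.5 with Triton X-100.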
ALOX12 inhib = blocks human 12-lipoxygenase activity. purified 12-hLO, xylenol orange hydroperoxide absorbance. Potency, µM (series often up to 57.1 µM), for inactives: at the highest dose activity change, negative = inhibition, hits mostly inhibitors. AID 1452. P18054. actives 0.12% (n = 150,000); note: potency is the fitted concentration of half-maximal effect; nearly all actives have a fitted effect of over 55% in size
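150 nM 12hLO, 25 mM Hepes pH 7.0 + 0.01% Triton X-100; cpd preinc 15 min RT; 40 uM arachidonic acid, 30 min RT; Fe-XO 30 min; A573/A405 ratio as read-out.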
PNC assembly inh = perinucleolar compartment assembly inhibition; activity change (PNC), negative = inhibition, % at 10 µM; actives 3.1% (n = 140,000); PC3M PTB-GFP, PNC prevalence imaging, 16 h; hits give low values;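 active = readout at or below -70, meaning at least 70% loss of cells showing the perinucleolar compartment, a nuclear body marking cancer cells; inconclusive = readout between -30 and a set limit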;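 note: plate controls were DMSO wells for no effect and camptothecin positive control wells for full effect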
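Read-out is percentage of cells bearing a perinucleolar compartment, from automated 20x imaging of fixed, Hoechst-stained PC3M PTB-GFP cells. Cells were seeded 4 h, then exposed 16 h to compound (23 nl of library stock) in duplicate plates.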
IMPase Li inh = cell-permeable IMPase inhibitors with lithium potentiation | actives 0.35% (n = 210,000) | Potency, µM (doses to about 59.4 µM), for the others: at the highest dose activity, negative = IMPase inhibition, usual class: inhibitors | AID 1457 | CHO-M1 cells, IP1 TR-FRET (IP-One), carbachol + lithium;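 note: IP1 builds up when IMPase is blocked and the TR-FRET signal falls; potency is the fitted concentration of half-maximal effect; plate controls were basal vehicle for no effect and high inhibitor control for full effect; nearly all actives have a fitted effect of over 50% in size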
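CHO-M1, 2000 cells/well, 16–30 h culture; cpd + low Li+, 30 min 37C; lysis with d2-IP1/Eu-anti-IP1 Ab, 10 min RT; TR-FRET 665/620 ratio and 620 channel; AC50 via Hill.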
IMPase cell inh = cell-permeable inhibitors of inositol monophosphatase (IMPase); P97697; CHO-M1 cells, IP1 accumulation, HTRF TR-FRET ratio; inhibition (IP1 accumulation), % at 46.1 µM; 120,000 tested, under 10 active; AID 901; active = well fitted curve in the direction sought with a large enough effect in the signal ratio, not every such curve was filed as active; inconclusive = small, poorly fitted or top-dose-only effect, or a change in a side signal; inactive = no such curve, though single readings can be large or run the other way; the % refers to the signal ratio;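 note: cells stimulated with carbachol in lithium chloride buffer; plate controls were DMSO basal wells for no effect and reference inhibitor wells for full effect; higher means more IMPase inhibition seen as more IP1 and lower FRET ratio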
Target sequence (P97697 whole entry, looked up): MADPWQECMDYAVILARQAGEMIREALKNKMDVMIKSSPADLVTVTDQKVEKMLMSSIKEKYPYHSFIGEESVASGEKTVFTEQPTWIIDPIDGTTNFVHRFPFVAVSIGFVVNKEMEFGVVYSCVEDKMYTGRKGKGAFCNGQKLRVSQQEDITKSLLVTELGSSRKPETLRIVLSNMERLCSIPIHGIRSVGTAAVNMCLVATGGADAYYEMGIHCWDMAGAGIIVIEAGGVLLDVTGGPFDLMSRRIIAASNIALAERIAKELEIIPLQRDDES
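The IP-One HTRF competitive assay in carbachol-stimulated CHO-M1 cells quantifies cellular IP1. Compounds spanned up to 46 uM final, and activity is expressed as AC50 from concentration-response fits of the ratio and donor data.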
An asterisk follows results filed as active; ? = inconclusive; . = not tested or not shown; [ ] = another dose, or the depositor's remark. Unless noted, calls come from the whole dose curve; as a rule, active = well fitted curve in the direction sought with a large enough effect; inconclusive = small, poorly fitted or top-dose-only effect, or another doubt; inactive = no such curve, though single readings can be large; an effect the other way counts as inactive or inconclusive. Unless noted, % is set by controls: 0 for no effect and ±100 for the full control effect.

SMILES | 15-hLO-2 inh | ALOX12 inhib | PNC assembly inh | IMPase Li inh | IMPase cell inh
OB(O)c1ccc(Cl)s1 | 4% | 4% | . | -1% | .
CCOC(=O)c1ccccc1NC(=O)CSc1nccn1C | . | 1% | -100* | 0% | -4
Cc1ccccc1N1C(=O)c2cccc3c(N(C)CCO)ccc(c23)C1=O | -7% | -5% | -80* | -1%[38.3 µM] | 6
CCCn1c(SCC(=O)Nc2sc(C)c(C)c2C#N)nnc1C(C)C | -5% | 1% | ? | . | -5
O=C(O)CCN1C(=O)C(=C2CCCCCC2)SC1=S | -10% | 1% | ? | 5%[38.3 µM] | -11
O=C(N1CCOCC1)n1cnc2ccccc21 | . | 6% | -100* | 2% | -5
O=C(Nc1ccccc1)c1cc2ccccc2o1 | . | 15% | -100* | 5% | -6
CC(C)CNc1oc(-c2ccco2)nc1C#N | . | 0% | -100* | -1% | ?
CCOC(=O)CSC1=C(C#N)C(c2ccccc2OCC)C(C#N)C(=O)N1 (stereo not given) | -1% | -23% | 1 | -41%[38.3 µM] | -5
S=C(NCCc1ccccc1)NC1CCCCCC1 | 25µM* | ? | ? | 3% | -5
CCCOc1ccccc1C1CC(=O)Nc2cc3c(cc21)OCCO3 (stereo not given) | . | -5% | -116* | 11% | ?
Cc1ccc(C)c(NS(=O)(=O)c2ccc(NC(=O)c3ccco3)cc2)c1 | . | -4% | -100* | 10% | -2
Cc1ccccc1CSCC(=O)NC(=O)NCc1ccco1 | -2% | -2% | -95* | 5%[38.3 µM] | 4
O=C(Nc1ccccc1)c1ccc(-c2ccccc2Cl)o1 | . | -1% | -92* | -13% | .
COc1cc(OC)cc(-c2nc3n(n2)C(c2ccccc2)C(C(N)=O)=C(C)N3)c1 (stereo not given) | . | . | . | . | 9
Cc1ccc(OCC(=O)NC(=S)Nc2cccc(C)n2)cc1 | . | -1% | 75 | 1% | .
COc1cccc(Cn2c(=O)c(-c3ccc(Cl)cc3)nc3cnc(N4CCNCC4)nc32)c1 | 43% | . | . | 13% | .
Cc1nnc(NC(=O)CSc2nc(C(C)C)nc3ccccc23)s1 | 10%[11.4 µM] | -3% | 22 | 7.9µM* | ?
CC(=O)Nc1c(O)nc(SCC(=O)Nc2ccc(C(C)=O)cc2)[nH]c1=O | 7% | 1% | -26 | 2%[38.3 µM] | 11
COc1cccc(Oc2nc3c(c(=O)n(Cc4ccccc4F)c(=O)n3C)n2C)c1 | . | . | . | . | -2
CC(=O)NCCNC(=O)c1ccc(CSc2ccc(Cl)cc2)cc1 | . | . | . | -7% | .
N#CC(c1ccc(O)cc1)N1CCOCC1 (stereo not given) | . | -4% | -103* | 5% | 1
CC(=O)c1c(C)n(-c2cccc(C)c2)c2ccc(OC(=O)COc3ccccc3)cc12 | . | . | . | . | 10
CCC1CCc2nc3sc(C(=O)Nc4cccc(F)c4)c(N)c3cc2C1 (stereo not given) | . | . | . | . | -4
CC(C)=CC1C(CO)C1(C)C (stereo not given) | -3% | -6% | . | -4% | .
SMILES | 15-hLO-2 inh | ALOX12 inhib | PNC assembly inh | IMPase Li inh | IMPase cell inh
O=C1CN(S(=O)(=O)c2ccc(Cl)cc2)CC(=O)N1CCc1ccccc1 | -3% | 5% | 48 | -8%[38.3 µM] | -1
COC(=O)c1ccc2nc(C)cc(Nc3ccc(O)cc3)c2c1 | . | . | . | . | 0
COc1cccc2c(=S)c(CCC(C)=O)c(C)[nH]c12 | . | -1% | 12 | 10µM* | -20
Cc1nnc(N(C)C(=O)Cc2ccc3c(c2)OCO3)s1 | . | -7% | -100* | 3% | -5
Cc1cc(-c2csc(N)n2)c(C)n1CCc1ccccc1 | 17% | -19% | -108* | 36%[38.3 µM] | 9
O=C(Nc1ccc2oc(-c3cccnc3)nc2c1)c1ccc(Br)cc1 | . | . | . | . | 2
Cn1c(C(=O)N2CCN(C(=O)c3ccco3)CC2)cc2c(=O)n3ccccc3nc21 | -13% | -9% | ? | 10µM* | ?
Cc1ccc(S(=O)(=O)c2c(N)n(/N=C/c3ccco3)c3nc4ccccc4nc23)cc1C | 13µM* | ? | -16 | -31%[38.3 µM] | -12
CCc1ccc(N2CC(C(=O)OC)CC2=O)cc1 (stereo not given) | . | . | . | 3% | .
COc1ccc2c(c1OC)C(=O)OC2Nc1nc(-c2cc3ccccc3oc2=O)cs1 (stereo not given) | . | -3% | -7 | -3% | 3
COc1ccccc1N1CCN(C2CCN(C(=O)c3cccs3)CC2)CC1 | . | -21% | -119* | 10% | 3
COC(=O)c1c(Cl)c2n3ccccc3c(C)c(-c3ccccc3)c-2c1C(=O)OC | . | -9% | 5 | 10µM* | .
Cc1ccccc1Oc1ccc(NC(=O)C2CC=CCC2C(=O)O)cc1 (stereo not given) | . | 3% | -83* | -1% | .
CC(c1ccco1)N(C(=O)c1ccccc1NS(=O)(=O)c1cccc([N+](=O)[O-])c1)c1ccccn1 (stereo not given) | . | 2% | -102* | 10% | .
COc1cc(N=c2ssnc2Cl)cc(OC)c1 | ? | 10µM* | ? | 46%[38.3 µM] | -6
CC(=O)Nc1cccc(NC(=O)c2cc3ccccc3o2)c1 | 1% | 5% | -27 | -4%[38.3 µM] | 5
CCOC(=O)CNC(=O)CSc1ncnc2c1nnn2-c1ccc(F)cc1 | . | 4% | -100* | 7% | -2
COc1ccc(C(=O)NCc2cn3c(C)csc3n2)cc1OC | . | 5% | -100* | -4% | 1
[N-]=[N+]=N[C@@H]1[C@H](O)[C@H](CO)O[C@@H]1n1cnc2c(N)ncnc21 | -3%[11.4 µM] | 0%[11.4 µM] | . | -4% | .
CCc1ccc(CN2CCN(C(=O)c3cccc(OC)c3OC)CC2)cc1 | . | 0% | -100* | 5% | -11
CCNC(=O)c1ccc(CSc2ccc(Cl)cc2)cc1 | . | -4% | -109* | -1% | .
O=C(Nc1ccccc1)N1CCC2(CC1)CCN(C(=O)c1cnccn1)CC2 | 6% | 3% | . | -9% | .
O=C(CN1C(=O)c2ccccc2S1(=O)=O)NCc1ccccc1Cl | . | -3% | -119* | 5% | 3
